Source: PubChem BioAssay AID1159580 (chemical genetic matrix, 2015)
Hit rate of the full screen: of about 5,500 compounds, about 2,000 (36%) were called active. About 18% were inconclusive and are not listed. No stated cut-off is given here; in the data, active means normalized growth mostly below about 0.91 (no sharp cut-off); inconclusive means no clear call, values can overlap the other calls; inactive means mostly above about 0.92. The list shows a part of the results.

Test: chemical genetic growth profiling, strain panel (AID 1159580);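 further: tested at 20 µM; growth read once vehicle control cultures reached saturation at 30 °C; 1 = growth at the plate median or of vehicle wells; lower values mean less growth of the strain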
Conditions: S. cerevisiae deletion strains, growth OD

Measured: normalized growth

COc1cc2c(cc1OC)[C@@H]1C(=O)c3ccc(O)c(CC=C(C)C)c3O[C@@H]1CO2
active: locus YAL021C, strain ccr4, active compounds read low 1.12 [resistant] | locus YBR279W, strain paf1, active compounds read low 1.12 [resistant] | locus YJL129C, strain trk1, active compounds read low 1.17 [resistant] | locus YJL187C, strain SWE1, active compounds read low 1.1 [resistant] | locus YLL041C, strain sdh2, active compounds read low 1.09 [resistant] | locus YOR106W, strain vam3, active compounds read low 1.13 [resistant] | locus YPL240C, strain hsp82, active compounds read low 1.11 [resistant]
inactive: locus YAL026C, strain drs2, active compounds read low 1.01 | locus YAL030W, strain snc1, active compounds read low 1.03 | locus YBL061C, strain skt5, active compounds read low 0.958 | locus YBR009C, strain hhf1, active compounds read low 1.03 | locus YBR021W, strain FUR4, active compounds read low 0.989 | locus YBR023C, strain chs3, active compounds read low 0.987 | locus YBR171W, strain sec66, active compounds read low 0.998 | locus YBR229C, strain ROT2, active compounds read low 0.986 | locus YBR231C, strain swc5, active compounds read low 1.01 | locus YCL011C, strain gbp2, active compounds read low 1.06 | locus YCL016C, strain dcc1, active compounds read low 0.965 | locus YCL029C, strain bik1, active compounds read low 0.984 | locus YCL061C, strain MRC1, active compounds read low 0.985 | locus YCL069W, strain vba3, active compounds read low 1 | locus YCR088W, strain abp1, active compounds read low 1 | locus YDL005C, strain med2, active compounds read low 1.05 | locus YDL035C, strain GPR1, active compounds read low 1.02 | locus YDL040C, strain nat1, active compounds read low 0.975 | locus YDL074C, strain BRE1, active compounds read low 0.961 | locus YDL101C, strain DUN1, active compounds read low 0.969 | locus YDL134C, strain PPH21, active compounds read low 0.967 | locus YDL185W, strain tfp1, active compounds read low 0.974 | locus YDL192W, strain arf1, active compounds read low 1.03 | locus YDR001C, strain nth1, active compounds read low 1.01 | locus YDR069C, strain doa4, active compounds read low 1.08 | locus YDR101C, strain arx1, active compounds read low 1.05 | locus YDR137W, strain rgp1, active compounds read low 1.02 | locus YDR159W, strain sac3, active compounds read low 1.07 | locus YDR162C, strain NBP2, active compounds read low 0.978 | locus YDR195W, strain ref2 0.963 | locus YDR297W, strain sur2, active compounds read low 1.05 | locus YDR318W, strain mcm21, active compounds read low 1.01 | locus YDR334W, strain swr1, active compounds read low 1 | locus YDR335W, strain msn5, active compounds read low 1.02 | locus YDR388W, active compounds read low 0.982 | locus YDR392W, strain spt3, active compounds read low 0.91 | locus YDR502C, strain sam2, active compounds read low 0.971 | locus YEL003W, strain gim4, active compounds read low 1.03 | locus YEL037C, strain rad23, active compounds read low 1.03 | locus YEL061C, strain CIN8 (second series), active compounds read low 1.06 | locus YEL061C, strain CIN8, active compounds read low 0.992 | locus YER015W, strain faa2, active compounds read low 1.01 | locus YER016W, strain bim1, active compounds read low 1.07 | locus YER110C, active compounds read low 0.966 | locus YER111C, strain swi4, active compounds read low 1.02 | locus YER155C, strain BEM2 (second series), active compounds read low 0.979 | locus YER155C, strain BEM2, active compounds read low 0.982 | locus YER167W, strain BCK2, active compounds read low 0.998 | locus YFR010W, strain ubp6, active compounds read low 1.01 | locus YGL078C, strain dbp3, active compounds read low 1.02 | locus YGL086W, strain mad1, active compounds read low 1.02 | locus YGL167C, strain pmr1, active compounds read low 0.988 | locus YGL173C, strain kem1, active compounds read low 1.01 | locus YGL227W, strain vid30, active compounds read low 0.997 | locus YGL240W, strain doc1, active compounds read low 1.03 | locus YGL248W, strain PDE1, active compounds read low 0.932 | locus YGL253W, strain hxk2, active compounds read low 1.02 | locus YGR078C, strain PAC10, active compounds read low 0.975 | locus YGR135W, strain pre9, active compounds read low 0.952 | locus YGR229C, strain SMI1, active compounds read low 1.19 | locus YGR252W, strain gcn5, active compounds read low 0.999 | locus YHR013C, strain ard1, active compounds read low 1.02 | locus YHR027C, strain rpn1, active compounds read low 1.03 | locus YHR030C, strain SLT2, active compounds read low 0.994 | locus YHR079C, strain IRE1 (second series), active compounds read low 1 | locus YHR094C, strain hxt1, active compounds read low 0.988 | locus YHR129C, strain ARP1, active compounds read low 0.984 | locus YHR142W, strain chs7, active compounds read low 1.02 | locus YHR200W, strain rpn10, active compounds read low 1 | locus YIL066C, strain RNR3, active compounds read low 0.981 | locus YIL073C, strain SPO22, active compounds read low 0.913 | locus YIL125W, strain kgd1, active compounds read low 0.994 | locus YIR030C, strain dcg1, active compounds read low 0.981 | locus YJL092W, strain hpr5, active compounds read low 1 | locus YJL095W, strain BCK1 (second series), active compounds read low 1.02 | locus YJL095W, strain BCK1, active compounds read low 0.953 | locus YJL115W, strain asf1, active compounds read low 1.06 | locus YJL134W, strain LCB3, active compounds read low 0.978 | locus YJL154C, strain vps35, active compounds read low 1.01 | locus YJL164C, strain tpk1, active compounds read low 1.02 | locus YJL166W, strain qcr8, active compounds read low 1.06 | locus YJL168C, strain set2, active compounds read low 0.979 | locus YJL187C, strain SWE1 (second series), active compounds read low 0.951 | locus YJR043C, strain POL32, active compounds read low 1.05 | locus YKL009W, strain mrt4, active compounds read low 0.93 | locus YKL068W, active compounds read low 0.969 | locus YKL085W, strain MDH1 (second series), active compounds read low 0.963 | locus YKL085W, strain MDH1, active compounds read low 0.963 | locus YKL160W, strain elf1, active compounds read low 1.02 | locus YKR001C, strain vps1, active compounds read low 1.02 | locus YKR026C, strain gcn3, active compounds read low 1 | locus YKR091W, strain srl3, active compounds read low 1.03 | locus YLL001W, strain dnm1, active compounds read low 1 | locus YLL026W, active compounds read low 1.03 | locus YLR027C, strain aat2, active compounds read low 1.07 | locus YLR039C, strain RIC1, active compounds read low 0.925 | locus YLR058C, strain SHM2, active compounds read low 0.98 | locus YLR102C, strain apc9, active compounds read low 0.991 | locus YLR221C, strain rsa3, active compounds read low 1.04 | locus YLR258W, strain gsy2, active compounds read low 1.06 | locus YLR262C, strain YPT6 (second series), active compounds read low 0.97 | locus YLR262C, strain YPT6, active compounds read low 0.906 | locus YLR268W, strain sec22, active compounds read low 1.02 | locus YLR320W, strain mms22, active compounds read low 0.961 | locus YLR330W, strain CHS5, active compounds read low 0.99 | locus YLR342W, strain FKS1 (second series), active compounds read low 1.06 | locus YLR342W, strain FKS1, active compounds read low 1.02 | locus YLR357W, strain rsc2, active compounds read low 1.05 | locus YLR370C, strain arc18, active compounds read low 1 | locus YLR371W, strain rom2, active compounds read low 1.02 | locus YLR384C, strain iki3, active compounds read low 0.971 | locus YLR418C, strain cdc73, active compounds read low 1 | locus YML016C, strain PPZ1, active compounds read low 1 | locus YML032C, strain rad52, active compounds read low 1.01 | locus YML120C, strain ndi1, active compounds read low 0.976 | locus YML124C, strain tub3, active compounds read low 0.989 | locus YMR058W, strain fet3, active compounds read low 1 | locus YMR078C, strain ctf18, active compounds read low 1.01 | locus YMR125W, strain sto1, active compounds read low 1.01 | locus YMR129W, active compounds read low 1.01 | locus YMR205C, strain PFK2, active compounds read low 1.02 | locus YMR223W, strain ubp8, active compounds read low 0.995 | locus YMR231W, strain pep5, active compounds read low 0.959 | locus YMR307W, strain GAS1, active compounds read low 1.1 | locus YNL067W, strain RPL9B, active compounds read low 0.958 | locus YNL071W, strain lat1, active compounds read low 1.02 | locus YNL128W, strain TEP1, active compounds read low 0.966 | locus YNL209W, strain ssb2, active compounds read low 1.05 | locus YNL233W, strain BNI4, active compounds read low 0.947 | locus YNL248C, strain rpa49, active compounds read low 1.01 | locus YNL250W, strain rad50, active compounds read low 0.923 | locus YNL271C, strain bni1, active compounds read low 1 | locus YNL298W, strain CLA4, active compounds read low 0.959 | locus YNL307C, strain MCK1, active compounds read low 0.967 | locus YNL322C, strain KRE1 (second series), active compounds read low 1.04 | locus YNL322C, strain KRE1, active compounds read low 0.985 | locus YNR049C, strain mso1, active compounds read low 0.999 | locus YNR052C, strain pop2, active compounds read low 0.986 | locus YOL012C, strain htz1 0.715 | locus YOL147C, strain pex11, active compounds read low 0.987 | locus YOR001W, strain rrp6, active compounds read low 1.05 | locus YOR061W, strain CKA2, active compounds read low 0.99 | locus YOR069W, strain VPS5, active compounds read low 0.98 | locus YOR070C, strain gyp1, active compounds read low 1.02 | locus YOR080W, strain dia2, active compounds read low 1.07 | locus YOR083W, strain WHI5, active compounds read low 1 | locus YOR136W, strain idh2, active compounds read low 0.98 | locus YOR144C, strain elg1, active compounds read low 0.993 | locus YOR184W, strain ser1, active compounds read low 1.08 | locus YOR265W, strain rbl2, active compounds read low 1 | locus YOR270C, strain vph1, active compounds read low 0.971 | locus YOR290C, strain snf2, active compounds read low 1.01 | locus YOR316C, strain cot1, active compounds read low 0.966 | locus YPL051W, strain arl3, active compounds read low 1 | locus YPL055C, strain LGE1, active compounds read low 1.01 | locus YPL078C, strain atp4, active compounds read low 1.01 | locus YPL106C, strain sse1, active compounds read low 1.11 | locus YPR119W, strain clb2, active compounds read low 0.986 | locus YPR141C, strain kar3, active compounds read low 1.01 | locus YPR163C, strain tif3, active compounds read low 1.01 | locus YPR167C, strain met16, active compounds read low 0.987 | strain wtn01, active compounds read low 1.04
